Hit rate of the full screen: of about 5,500 compounds, about 2,000 (36%) were called active. Not shown: some 18% with an inconclusive outcome. Cut-off read from the data, not from the text of the source: active = normalized growth mostly below about 0.91 (no sharp cut-off); inconclusive = no clear call, values can overlap the other calls; inactive = mostly above about 0.92. The list shows a part of the results.
Test: chemical genetic growth profiling, strain panel (AID 1159580);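 note: tested at 20 µM; growth read once vehicle control cultures reached saturation at 30 °C; 1 = growth at the plate median or of vehicle wells; lower values mean less growth of the strain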
Details: growth OD

Measured: normalized growth

CCC(C)C(=O)c1c(O)c(C)c2oc3c(C)c(O)c(C(=O)C(C)CC)c(O)c3c2c1O (stereo not drawn)
active: S. cerevisiae deletion strains, locus YDL185W, strain tfp1, hits give low values 0.895 | S. cerevisiae deletion strains, locus YDR137W, strain rgp1, hits give low values 0.813 | S. cerevisiae deletion strains, locus YGL086W, strain mad1, hits give low values 1.12 [resistant] | S. cerevisiae deletion strains, locus YJL187C, strain SWE1 (second series), hits give low values 0.767 | S. cerevisiae deletion strains, locus YKL085W, strain MDH1 (second series), hits give low values 1.11 [resistant] | S. cerevisiae deletion strains, locus YKL085W, strain MDH1, hits give low values 1.11 [resistant] | S. cerevisiae deletion strains, locus YLR039C, strain RIC1, hits give low values 0.674 | S. cerevisiae deletion strains, locus YLR058C, strain SHM2, hits give low values 0.866
inactive: S. cerevisiae deletion strains, locus YAL021C, strain ccr4, hits give low values 0.972 | S. cerevisiae deletion strains, locus YAL026C, strain drs2, hits give low values 0.982 | S. cerevisiae deletion strains, locus YAL030W, strain snc1, hits give low values 0.983 | S. cerevisiae deletion strains, locus YBL061C, strain skt5, hits give low values 0.98 | S. cerevisiae deletion strains, locus YBR009C, strain hhf1, hits give low values 0.977 | S. cerevisiae deletion strains, locus YBR021W, strain FUR4, hits give low values 1.05 | S. cerevisiae deletion strains, locus YBR023C, strain chs3, hits give low values 0.971 | S. cerevisiae deletion strains, locus YBR171W, strain sec66, hits give low values 0.995 | S. cerevisiae deletion strains, locus YBR229C, strain ROT2, hits give low values 0.996 | S. cerevisiae deletion strains, locus YBR231C, strain swc5, hits give low values 0.925 | S. cerevisiae deletion strains, locus YBR279W, strain paf1, hits give low values 0.988 | S. cerevisiae deletion strains, locus YCL011C, strain gbp2, hits give low values 0.98 | S. cerevisiae deletion strains, locus YCL016C, strain dcc1, hits give low values 0.973 | S. cerevisiae deletion strains, locus YCL029C, strain bik1, hits give low values 0.943 | S. cerevisiae deletion strains, locus YCL069W, strain vba3, hits give low values 1 | S. cerevisiae deletion strains, locus YCR088W, strain abp1, hits give low values 0.997 | S. cerevisiae deletion strains, locus YDL005C, strain med2, hits give low values 0.979 | S. cerevisiae deletion strains, locus YDL035C, strain GPR1, hits give low values 0.953 | S. cerevisiae deletion strains, locus YDL040C, strain nat1, hits give low values 0.994 | S. cerevisiae deletion strains, locus YDL074C, strain BRE1, hits give low values 0.949 | S. cerevisiae deletion strains, locus YDL101C, strain DUN1, hits give low values 0.959 | S. cerevisiae deletion strains, locus YDL134C, strain PPH21, hits give low values 0.977 | S. cerevisiae deletion strains, locus YDL192W, strain arf1, hits give low values 0.976 | S. cerevisiae deletion strains, locus YDR001C, strain nth1, hits give low values 1.01 | S. cerevisiae deletion strains, locus YDR069C, strain doa4, hits give low values 0.919 | S. cerevisiae deletion strains, locus YDR101C, strain arx1, hits give low values 0.987 | S. cerevisiae deletion strains, locus YDR150W, strain NUM1, hits give low values 0.966 | S. cerevisiae deletion strains, locus YDR159W, strain sac3, hits give low values 0.965 | S. cerevisiae deletion strains, locus YDR162C, strain NBP2, hits give low values 0.997 | S. cerevisiae deletion strains, locus YDR195W, strain ref2 0.977 | S. cerevisiae deletion strains, locus YDR297W, strain sur2, hits give low values 0.989 | S. cerevisiae deletion strains, locus YDR318W, strain mcm21, hits give low values 0.967 | S. cerevisiae deletion strains, locus YDR334W, strain swr1, hits give low values 1 | S. cerevisiae deletion strains, locus YDR335W, strain msn5, hits give low values 0.997 | S. cerevisiae deletion strains, locus YDR388W, hits give low values 0.961 | S. cerevisiae deletion strains, locus YDR392W, strain spt3, hits give low values 0.921 | S. cerevisiae deletion strains, locus YDR502C, strain sam2, hits give low values 0.935 | S. cerevisiae deletion strains, locus YEL003W, strain gim4, hits give low values 0.983 | S. cerevisiae deletion strains, locus YEL037C, strain rad23, hits give low values 1.01 | S. cerevisiae deletion strains, locus YEL061C, strain CIN8 (second series), hits give low values 1 | S. cerevisiae deletion strains, locus YEL061C, strain CIN8, hits give low values 0.97 | S. cerevisiae deletion strains, locus YER015W, strain faa2, hits give low values 0.983 | S. cerevisiae deletion strains, locus YER016W, strain bim1, hits give low values 0.996 | S. cerevisiae deletion strains, locus YER110C, hits give low values 0.975 | S. cerevisiae deletion strains, locus YER111C, strain swi4, hits give low values 0.984 | S. cerevisiae deletion strains, locus YER155C, strain BEM2 (second series), hits give low values 0.934 | S. cerevisiae deletion strains, locus YER155C, strain BEM2, hits give low values 1.02 | S. cerevisiae deletion strains, locus YER167W, strain BCK2, hits give low values 0.956 | S. cerevisiae deletion strains, locus YFR010W, strain ubp6, hits give low values 0.978 | S. cerevisiae deletion strains, locus YGL078C, strain dbp3, hits give low values 0.987 | S. cerevisiae deletion strains, locus YGL167C, strain pmr1, hits give low values 1 | S. cerevisiae deletion strains, locus YGL173C, strain kem1, hits give low values 0.97 | S. cerevisiae deletion strains, locus YGL227W, strain vid30, hits give low values 1 | S. cerevisiae deletion strains, locus YGL240W, strain doc1, hits give low values 0.949 | S. cerevisiae deletion strains, locus YGL248W, strain PDE1, hits give low values 0.984 | S. cerevisiae deletion strains, locus YGL253W, strain hxk2, hits give low values 1 | S. cerevisiae deletion strains, locus YGR135W, strain pre9, hits give low values 0.941 | S. cerevisiae deletion strains, locus YGR252W, strain gcn5, hits give low values 1.09 | S. cerevisiae deletion strains, locus YHR013C, strain ard1, hits give low values 0.969 | S. cerevisiae deletion strains, locus YHR027C, strain rpn1, hits give low values 0.998 | S. cerevisiae deletion strains, locus YHR030C, strain SLT2, hits give low values 0.964 | S. cerevisiae deletion strains, locus YHR079C, strain IRE1 (second series), hits give low values 0.979 | S. cerevisiae deletion strains, locus YHR094C, strain hxt1, hits give low values 0.999 | S. cerevisiae deletion strains, locus YHR129C, strain ARP1, hits give low values 0.952 | S. cerevisiae deletion strains, locus YHR142W, strain chs7, hits give low values 1.02 | S. cerevisiae deletion strains, locus YHR200W, strain rpn10, hits give low values 0.988 | S. cerevisiae deletion strains, locus YIL066C, strain RNR3, hits give low values 0.943 | S. cerevisiae deletion strains, locus YIL073C, strain SPO22, hits give low values 1.01 | S. cerevisiae deletion strains, locus YIL125W, strain kgd1, hits give low values 0.997 | S. cerevisiae deletion strains, locus YIR030C, strain dcg1, hits give low values 0.978 | S. cerevisiae deletion strains, locus YJL092W, strain hpr5, hits give low values 1 | S. cerevisiae deletion strains, locus YJL095W, strain BCK1 (second series), hits give low values 0.985 | S. cerevisiae deletion strains, locus YJL095W, strain BCK1, hits give low values 0.882 | S. cerevisiae deletion strains, locus YJL115W, strain asf1, hits give low values 1.01 | S. cerevisiae deletion strains, locus YJL129C, strain trk1, hits give low values 1.02 | S. cerevisiae deletion strains, locus YJL134W, strain LCB3, hits give low values 0.978 | S. cerevisiae deletion strains, locus YJL154C, strain vps35, hits give low values 1.01 | S. cerevisiae deletion strains, locus YJL164C, strain tpk1, hits give low values 0.977 | S. cerevisiae deletion strains, locus YJL166W, strain qcr8, hits give low values 0.983 | S. cerevisiae deletion strains, locus YJL168C, strain set2, hits give low values 0.983 | S. cerevisiae deletion strains, locus YJL187C, strain SWE1, hits give low values 0.983 | S. cerevisiae deletion strains, locus YJR043C, strain POL32, hits give low values 0.936 | S. cerevisiae deletion strains, locus YJR075W, strain HOC1, hits give low values 0.96 | S. cerevisiae deletion strains, locus YKL068W, hits give low values 0.965 | S. cerevisiae deletion strains, locus YKL160W, strain elf1, hits give low values 0.979 | S. cerevisiae deletion strains, locus YKR001C, strain vps1, hits give low values 0.952 | S. cerevisiae deletion strains, locus YKR026C, strain gcn3, hits give low values 1.01 | S. cerevisiae deletion strains, locus YKR091W, strain srl3, hits give low values 0.992 | S. cerevisiae deletion strains, locus YLL001W, strain dnm1, hits give low values 0.98 | S. cerevisiae deletion strains, locus YLL026W, hits give low values 0.996 | S. cerevisiae deletion strains, locus YLL041C, strain sdh2, hits give low values 1.01 | S. cerevisiae deletion strains, locus YLR027C, strain aat2, hits give low values 0.965 | S. cerevisiae deletion strains, locus YLR102C, strain apc9, hits give low values 0.98 | S. cerevisiae deletion strains, locus YLR221C, strain rsa3, hits give low values 0.957 | S. cerevisiae deletion strains, locus YLR258W, strain gsy2, hits give low values 0.971 | S. cerevisiae deletion strains, locus YLR262C, strain YPT6 (second series), hits give low values 0.949 | S. cerevisiae deletion strains, locus YLR262C, strain YPT6, hits give low values 0.773 | S. cerevisiae deletion strains, locus YLR268W, strain sec22, hits give low values 0.904 | S. cerevisiae deletion strains, locus YLR320W, strain mms22, hits give low values 0.954 | S. cerevisiae deletion strains, locus YLR330W, strain CHS5, hits give low values 0.979 | S. cerevisiae deletion strains, locus YLR342W, strain FKS1 (second series), hits give low values 0.92 | S. cerevisiae deletion strains, locus YLR342W, strain FKS1, hits give low values 0.968 | S. cerevisiae deletion strains, locus YLR357W, strain rsc2, hits give low values 0.957 | S. cerevisiae deletion strains, locus YLR370C, strain arc18, hits give low values 0.983 | S. cerevisiae deletion strains, locus YLR371W, strain rom2, hits give low values 0.973 | S. cerevisiae deletion strains, locus YLR384C, strain iki3, hits give low values 0.975 | S. cerevisiae deletion strains, locus YLR418C, strain cdc73, hits give low values 0.974 | S. cerevisiae deletion strains, locus YML016C, strain PPZ1, hits give low values 0.974 | S. cerevisiae deletion strains, locus YML032C, strain rad52, hits give low values 0.94 | S. cerevisiae deletion strains, locus YML120C, strain ndi1, hits give low values 0.989 | S. cerevisiae deletion strains, locus YML124C, strain tub3, hits give low values 0.992 | S. cerevisiae deletion strains, locus YMR058W, strain fet3, hits give low values 0.986 | S. cerevisiae deletion strains, locus YMR078C, strain ctf18, hits give low values 0.989 | S. cerevisiae deletion strains, locus YMR125W, strain sto1, hits give low values 0.969 | S. cerevisiae deletion strains, locus YMR129W, hits give low values 0.981 | S. cerevisiae deletion strains, locus YMR205C, strain PFK2, hits give low values 0.967 | S. cerevisiae deletion strains, locus YMR223W, strain ubp8, hits give low values 0.957 | S. cerevisiae deletion strains, locus YMR231W, strain pep5, hits give low values 0.993 | S. cerevisiae deletion strains, locus YMR263W, strain SAP30, hits give low values 0.975 | S. cerevisiae deletion strains, locus YMR307W, strain GAS1, hits give low values 1.09 | S. cerevisiae deletion strains, locus YNL067W, strain RPL9B, hits give low values 0.964 | S. cerevisiae deletion strains, locus YNL071W, strain lat1, hits give low values 1 | S. cerevisiae deletion strains, locus YNL153C, strain GIM3, hits give low values 0.928 | S. cerevisiae deletion strains, locus YNL209W, strain ssb2, hits give low values 0.982 | S. cerevisiae deletion strains, locus YNL233W, strain BNI4, hits give low values 0.993 | S. cerevisiae deletion strains, locus YNL248C, strain rpa49, hits give low values 0.91 | S. cerevisiae deletion strains, locus YNL250W, strain rad50, hits give low values 0.966 | S. cerevisiae deletion strains, locus YNL271C, strain bni1, hits give low values 0.987 | S. cerevisiae deletion strains, locus YNL298W, strain CLA4, hits give low values 0.972 | S. cerevisiae deletion strains, locus YNL307C, strain MCK1, hits give low values 0.982 | S. cerevisiae deletion strains, locus YNL322C, strain KRE1 (second series), hits give low values 0.978 | S. cerevisiae deletion strains, locus YNR049C, strain mso1, hits give low values 0.994 | S. cerevisiae deletion strains, locus YNR052C, strain pop2, hits give low values 0.966 | S. cerevisiae deletion strains, locus YOL012C, strain htz1 0.792 | S. cerevisiae deletion strains, locus YOL147C, strain pex11, hits give low values 0.986 | S. cerevisiae deletion strains, locus YOR001W, strain rrp6, hits give low values 0.954 | S. cerevisiae deletion strains, locus YOR061W, strain CKA2, hits give low values 0.932 | S. cerevisiae deletion strains, locus YOR069W, strain VPS5, hits give low values 0.977 | S. cerevisiae deletion strains, locus YOR070C, strain gyp1, hits give low values 0.966 | S. cerevisiae deletion strains, locus YOR080W, strain dia2, hits give low values 0.978 | S. cerevisiae deletion strains, locus YOR083W, strain WHI5, hits give low values 1 | S. cerevisiae deletion strains, locus YOR106W, strain vam3, hits give low values 0.973 | S. cerevisiae deletion strains, locus YOR136W, strain idh2, hits give low values 0.986 | S. cerevisiae deletion strains, locus YOR144C, strain elg1, hits give low values 0.992 | S. cerevisiae deletion strains, locus YOR184W, strain ser1, hits give low values 0.977 | S. cerevisiae deletion strains, locus YOR265W, strain rbl2, hits give low values 0.981 | S. cerevisiae deletion strains, locus YOR270C, strain vph1, hits give low values 0.921 | S. cerevisiae deletion strains, locus YOR290C, strain snf2, hits give low values 0.967 | S. cerevisiae deletion strains, locus YOR316C, strain cot1, hits give low values 0.974 | S. cerevisiae deletion strains, locus YPL051W, strain arl3, hits give low values 0.923 | S. cerevisiae deletion strains, locus YPL078C, strain atp4, hits give low values 0.992 | S. cerevisiae deletion strains, locus YPL106C, strain sse1, hits give low values 0.966 | S. cerevisiae deletion strains, locus YPL240C, strain hsp82, hits give low values 0.995 | S. cerevisiae deletion strains, locus YPL241C, strain CIN2, hits give low values 0.995 | S. cerevisiae deletion strains, locus YPR119W, strain clb2, hits give low values 0.99 | S. cerevisiae deletion strains, locus YPR141C, strain kar3, hits give low values 0.967 | S. cerevisiae deletion strains, locus YPR163C, strain tif3, hits give low values 0.994 | S. cerevisiae deletion strains, locus YPR167C, strain met16, hits give low values 0.976 | S. cerevisiae deletion strains, strain wtn01, hits give low values 0.969 | S. cerevisiae strains, strain wild type, hits give low values 0.965
